This note sets out measurements from ChEMBL document CHEMBL1961873, “Compounds: GSK PKIS; Assays: Nanosyn kinase panel” (2012).

Experiment [1] has as its target Serine/threonine-protein kinase PAK 6 (Homo sapiens) (UniProt Q9NQU5). The settings on record: at 1 µM.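 Also: values are mean percent inhibition of PAK6 kinase.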
For experiment [2], the system named is Tyrosine-protein kinase ABL1 (Homo sapiens), P00519 [E255K]. Particulars: at 0.1 µM.
For experiment [3] the test system is unchanged. The settings on record: at 1 µM.
Experiment [4] relates to Tyrosine-protein kinase ABL1 (Homo sapiens), P00519 [H396P]. Particulars: at 0.1 µM.
Experiment [5] has the same test system. The settings on record: at 1 µM.
Experiment [6] relates to Tyrosine-protein kinase ABL1 (Homo sapiens), P00519 [M351T]. The settings on record: at 0.1 µM.
The test system is the same in experiment [7]. The settings on record: at 1 µM.
For experiment [8], the system named is Tyrosine-protein kinase ABL1 (Homo sapiens), P00519 [Q252H]. Particulars: at 0.1 µM.
For experiment [9] the test system is unchanged. Particulars: at 1 µM.
Experiment [10] concerns Tyrosine-protein kinase ABL1 (Homo sapiens), P00519 [T315I]. Particulars: at 0.1 µM.

Serine/threonine-protein kinase PAK 6 (Homo sapiens), sequence (Q9NQU5 whole entry, looked up): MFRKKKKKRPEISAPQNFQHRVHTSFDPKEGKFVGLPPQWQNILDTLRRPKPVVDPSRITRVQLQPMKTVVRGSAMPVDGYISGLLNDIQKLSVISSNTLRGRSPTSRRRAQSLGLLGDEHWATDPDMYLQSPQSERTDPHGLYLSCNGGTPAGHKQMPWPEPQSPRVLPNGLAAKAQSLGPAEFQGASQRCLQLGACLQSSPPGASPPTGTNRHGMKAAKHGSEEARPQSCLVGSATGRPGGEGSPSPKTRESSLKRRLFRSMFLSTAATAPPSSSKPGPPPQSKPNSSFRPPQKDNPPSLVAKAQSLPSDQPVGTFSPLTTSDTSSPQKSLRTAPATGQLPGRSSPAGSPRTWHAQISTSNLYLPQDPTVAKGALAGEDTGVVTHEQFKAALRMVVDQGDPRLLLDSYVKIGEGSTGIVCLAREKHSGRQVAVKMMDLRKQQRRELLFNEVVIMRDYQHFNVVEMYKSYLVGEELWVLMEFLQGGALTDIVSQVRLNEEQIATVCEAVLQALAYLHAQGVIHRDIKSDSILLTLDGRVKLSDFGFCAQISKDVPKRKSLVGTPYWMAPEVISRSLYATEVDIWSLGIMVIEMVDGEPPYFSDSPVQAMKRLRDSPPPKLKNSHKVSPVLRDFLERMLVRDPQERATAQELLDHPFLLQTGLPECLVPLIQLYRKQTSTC

Usually inhibition stands for the relative decrease from the control value, in per cent. In the case of `O=C(Nc1n[nH]c2cc(-c3cc(F)ccc3F)ccc12)C1CC1`, the inhibition in [1] is -0.43%; in [2], 8.07%; in [3], 31.4%; in experiment [4], 13.8%; in experiment [5] it was 52.2%; in experiment [6] it was 13%. Also, the inhibition is 53.8% in experiment [7], 8.73% in experiment [8], 35.5% in experiment [9] and 23.3% in [10].

In the case of `NC(=O)c1cc(-c2ccc(F)cc2)cc(-c2ccncc2)c1N`, the inhibition in [1] was -7.94%; in [2], 3.29%; in [3] it was 4.43%; in experiment [4], 3.43%; in experiment [5], 5.86%; in experiment [6] it was 2.81%. Further, the inhibition was 2.85% in experiment [7], 4.84% in [8], 5.67% in [9] and 3.32% in experiment [10].

Take `CN1CCN(CCCNc2nc3ccc(Oc4ccc(NC(=O)Nc5cc(C(F)(F)F)ccc5F)cc4)cc3[nH]2)CC1`: the inhibition was -3.76% in experiment [1]; 0.07% in experiment [2]; 4.6% in [3]; 0.89% in experiment [4]; 15% in experiment [5]; 14.3% in [6]. The inhibition in experiment [7] is 45.5%; in experiment [8] it was 12.8%; in experiment [9], 48.1%; in [10] it was 16.6%.

As for `NS(=O)(=O)c1ccc(N/N=C2\C(=O)Nc3ccc(C(=O)NCCCn4ccnc4)cc32)cc1`, the inhibition was determined as 5.15% in [2]; 10.9% in experiment [3]; 5.17% in [4]; 14.3% in experiment [5]; 0.91% in experiment [6]; 14.2% in experiment [7]. The values for the inhibition in experiment [8], in [9] and in experiment [10] were 5.21%, 13.1% and 3.66%, respectively.

As for `COc1ccc2cc(-c3c(-c4ccncc4)nc(-c4ccc([S+](C)[O-])cc4C)n3C)ccc2c1` (stereo unspecified), the inhibition in [1] was 1.24%; in experiment [2], -1.36%; in [3], 5.96%; in experiment [4], 2.45%; in experiment [5] it was 17.6%; in experiment [6], 2.12%. Further, the inhibition came out at 19.8% in [7], 2.32% in experiment [8], 18% in experiment [9] and 9.26% in experiment [10].

For the molecule `COc1cc(C)c(N(C)C(=O)CN(C)C)cc1Nc1nc(Nc2cccc(F)c2C(N)=O)c2cc[nH]c2n1`, the inhibition in experiment [1] was -3.09%; in experiment [2], -1.15%; in experiment [3] it was 1.77%; in experiment [4], 1.11%; in [5] it was -0.41%; in experiment [6] it was 0.41%. Also, the inhibition was -0.05% in experiment [7], 0.29% in experiment [8], 0.09% in experiment [9] and 0.48% in [10].

On to `O=C1Nc2ccccc2/C1=C/Nc1ccc(-n2cncn2)cc1`, for which the inhibition in [2] came out at 1.9%; in experiment [3] it was 9.03%; in experiment [4] it was 2.67%; in experiment [5], 13.3%; in experiment [6] it was 1.55%; in experiment [7] it was 14.5%. Besides, the inhibition in [8] turned out to be 3.88%; in experiment [9], 13.4%; in [10] it was 3.25%.

For `COc1cccc(-n2cnc3c(N/N=C/c4ccncc4)ncnc32)c1`, the inhibition in experiment [1] amounted to 3.44%; in [2] it was 30.8%; in [3], 80.2%; in [4], 47.1%; in experiment [5], 87.1%; in experiment [6] it was 44.7%. The inhibition in experiment [7] is 88.1%; in experiment [8], 40.1%; in experiment [9] it was 84.2%; in [10], 1.94%.

Take `O=C1NC(=O)C(c2cccc(Cl)c2)=C1Nc1ccc(Cl)c(C(=O)O)c1`: the inhibition in [1] was -4.4%; in [2] it was 1.78%; in experiment [3], 3.24%; in experiment [4], 2.08%; in experiment [5] it was 6.18%; in experiment [6], 2.29%. The inhibition in experiment [7] stood at 5.05%; in experiment [8], 2.43%; in experiment [9] it was 4.98%; in experiment [10], 1.3%.

As to `N#Cc1ccc(Oc2nccc(-c3c(-c4ccc(F)cc4)ncn3C3CCNCC3)n2)cc1`, the inhibition in experiment [1] is -7.23%; in experiment [2], 2.37%; in experiment [3], 3.79%; in experiment [4], 3.91%; in [5], 5.59%; in experiment [6], 2.13%. The inhibition in [7] worked out at 4.25%; in [8] it was 4%; in experiment [9], 6.46%; in experiment [10], 3.62%.

With `Cc1ccc(C(=O)NC(C)C)cc1-c1ccc(C(=O)NCC2CC2)cc1`, the inhibition was -0.92% in [2]; -0.81% in experiment [3]; -1.54% in [4]; -1.16% in [5]; -0.95% in experiment [6]; 1.25% in [7]. The figures for the inhibition in [8], in experiment [9] and in [10] were -2.61%, -1.55% and -1.99%, respectively.

On to `c1ccc(Oc2ccc(Nc3ncc(-c4ccccc4)o3)cc2)cc1`, for which the inhibition in [1] is -7.12%; in [2] it was 1.57%; in experiment [3], 0.84%; in [4], 2.43%; in experiment [5], 0.51%; in experiment [6] it was 1.56%. The inhibition in [7] came to 1.33%; in experiment [8], 1.3%; in experiment [9], 0.81%; in experiment [10] it was 1.59%.

Consider `Cc1ccc(NC(=O)c2ccoc2)cc1-c1ccc(C(=O)NCC2CC2)cc1`, for which the inhibition in [1] was -2.77%; in experiment [2], 1.13%; in [3], -0.37%; in [4] it was 3.08%; in experiment [5], 2.07%; in [6], 0.71%. Besides, the inhibition in [7] came to 1.82%; in [8] it was 2.29%; in experiment [9] it was 0.64%; in experiment [10], 2.05%.

Turning to `CN(C)CCOc1ccc(-c2cc(-c3ccc4c(c3)CCC4=NO)c(-c3ccncc3)o2)cc1`, the inhibition is 1.93% in [1]; -1.95% in experiment [2]; 7.95% in experiment [3]; 1.96% in [4]; 20.9% in experiment [5]; 3.15% in experiment [6]. Besides, the inhibition in experiment [7] turned out to be 19.9%; in [8], 4.54%; in experiment [9], 34.5%; in experiment [10], 1.35%.

As to `CS(=O)(=O)CCNCc1cc(-c2cc3c(Nc4ccc(OCc5cccc(F)c5)c(Cl)c4)ncnc3s2)cs1`, the inhibition in [2] is 2.18%; in [3] it was 4.04%; in experiment [4], 4.45%; in experiment [5], 5.71%; in experiment [6], 2%; in [7], 5.07%. Besides, the inhibition in [8] amounted to 4.77%; in experiment [9], 6.1%; in [10], 4.15%.

For `COc1ccc2ncn(-c3cc(O[C@H](C)c4ccccc4Cl)c(C(N)=O)s3)c2c1`, the inhibition in experiment [1] is 1.83%; in [2], 1.19%; in [3] it was 2.26%; in experiment [4], 3.99%; in experiment [5] it was 9.15%; in experiment [6], 0.34%. Moreover, the inhibition worked out at 5.61% in [7], 2.81% in experiment [8], 4.72% in experiment [9] and 0.33% in experiment [10].

For `c1ccc(-c2n[nH]cc2-c2ccnc(-c3ccc(OCCN4CCOCC4)cc3)c2)nc1`, the inhibition in experiment [1] is 3.66%; in experiment [2] it was 9.49%; in [3] it was 47.8%; in [4], 19.5%; in experiment [5], 70.9%; in experiment [6] it was 22.1%. Further, the inhibition in experiment [7] came out at 69.1%; in experiment [8] it was 11.9%; in experiment [9], 51.8%; in experiment [10], 1.78%.
